# Measurements from the supplement of paper PMC9794691.
# Tested on: PC9
# Test: area under confluence curve of compound monotherapy; compare to DMSO control AUC of the same experiment (AUC (confluence x time, arbitrary))
# Conditions: 5 nM; DMSO control AUC in same experiment: 29563
# Method: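 compare to DMSO control AUC of the same experiment; Monotherapy arm of the osimertinib DTP screen: EGFR-mutant NSCLC cells were treated with the test compound alone at a fixed dose (highest dose with <50% inhibition of parental cells, or 1 uM), then switched to drug-free medium at the DTP stage. IncuCyte confluence was tracked and AUC computed in Prism. AUC scale depends on experiment duration, so each row carries the same-experiment DMSO control AUC (monotherapy activity = DMSO AUC minus monotherapy AUC). The monotherapy value is shared between screen formats.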
row,Compound,area under confluence curve
1,NC(=O)Nc1cc(-c2cccc(F)c2)sc1C(=O)N[C@H]1CCCNC1,26800

# Same assay, conditions: 100 nM; DMSO control AUC in same experiment: 20347
row,Compound,area under confluence curve
1,Cc1nc(Nc2n[nH]c3c2CN(C(=O)N[C@H](CN(C)C)c2ccccc2)C3(C)C)c2sccc2n1,22800

# Same assay, conditions: 100 nM; DMSO control AUC in same experiment: 21913
row,Compound,area under confluence curve
1,Nc1ccc(/C=C/C(=O)NCc2cc3cc(-c4ccc(C(=O)N5CCC(F)(F)CC5)cc4)cc(-c4ccc(F)cc4)c3o2)cn1,22800

# Same assay, conditions: 100 nM; DMSO control AUC in same experiment: 28334
row,Compound,area under confluence curve
1,CNC(=O)c1cccc(-c2ccc3c(N4CCOC[C@@H]4C)nc(N4CCOC[C@@H]4C)nc3n2)c1,24900

# Same assay, conditions: 300 nM; DMSO control AUC in same experiment: 49143
row,Compound,area under confluence curve
1,Oc1nc(-c2ccc(C(F)(F)F)cc2)nc2c1CSCC2,49300

# Same assay, conditions: 1000 nM; DMSO control AUC in same experiment: 28684
row,Compound,area under confluence curve
1,COc1cc2nc(C)nc(N[C@H](C)c3cc(N)cc(C(F)(F)F)c3)c2cc1O[C@H]1CCOC1,28300

# Same assay, conditions: 1000 nM; DMSO control AUC in same experiment: 30578
row,Compound,area under confluence curve
1,Cc1[nH]nc(C(F)(F)F)c1Cc1sc2c(c1C(=O)N1C[C@](C)(O)CO1)c(=O)n(C)c(=O)n2C(C)C,30100

# Same assay, conditions: 1000 nM; DMSO control AUC in same experiment: 45737
row,Compound,area under confluence curve
1,Cc1onc(C(=O)N2CCN(C(c3ccc(Cl)cc3)c3ccc(Cl)cc3)CC2)c1[N+](=O)[O-],46500

# Same assay, conditions: 1000 nM; DMSO control AUC in same experiment: 72888
row,Compound,area under confluence curve
1,CCn1cc(-c2cccc(C(F)(F)F)c2)c2sc(C(=N)NC3CCS(=O)(=O)CC3)cc2c1=O,73000
